Reference: PubChem BioAssay

Assay: adipocyte viability effects, profiling panel, cell-based, 3T3-L1 adipocytes, calcein-AM fluorescence, 48 h, basal (AID 1163)
Settings: 3T3-L1 adipocytes viability, higher = more signal
Note: test concentration not given here.

SMILES	z-score
O=C1OCC=C[C@H]2OC34C=CCN(c5ccc(Cl)cc5)C(=O)[C@H]3N(CCCCCCO)C(=O)[C@@H]4[C@@H]12 (some centres undefined)	-0.122
COC(=O)C(CC#Cc1ccc2c(c1)[C@]1(C(=O)N2)[C@H](c2ccc(OCCO)cc2)N2[C@H](c3ccccc3)[C@H](c3ccccc3)OC(=O)[C@H]2[C@@H]1C(=O)NC[C@H](O)c1ccccc1)C(=O)OC	1.04
CCOC(=O)C1=CC[C@@H](c2ccccc2Cl)N(S(=O)(=O)c2ccc(C)cc2)C1	-0.529
O=C1O[C@H](c2ccccc2)[C@H](c2ccccc2)N2[C@H]1[C@@H](C(=O)O)[C@]1(C(=O)Nc3ccc(C#CC4=CCCCC4)cc31)[C@H]2c1ccc(OCCO)cc1	-0.774
N#Cc1ccc(NN2C(C(O)c3ccc([N+](=O)[O-])cc3)C=CC3C(=O)N(c4ccccc4)C(=O)C32)cc1 (centres undefined)	0.0202
C=C(CCCC)/C(=C/C[C@H](OC(C)=O)c1ccc(CO)o1)c1cnc2ccccc2c1	-0.229
O=C1OCCC=C[C@H]2OC34C=CCN(Cc5ccccc5)C(=O)[C@H]3N(CCCCCCO)C(=O)[C@@H]4C12 (some centres undefined)	-0.0143
C[C@]1(C(=O)NCc2ccccc2)c2ccccc2C(=O)N(Cc2ccc(OC(F)(F)F)cc2)[C@H]1c1ccc(CO)cc1	1.12
CC(C)NC(=O)[C@@]1(Cc2ccccc2I)c2ccccc2C(=O)N(Cc2ccccc2)[C@H]1c1ccc(CO)cc1	-0.405
O=C1N(CCS(=O)(=O)c2ccccc2)c2ccccc2C[C@@]12COC(c1ccc(OCCCO)cc1)=N2	0.294
CC1CC/C=C\[C@H]2OC34C=CCN(Cc5ccccc5)C(=O)[C@H]3N(CCCCCO)C(=O)[C@@H]4C2C(=O)O1 (some centres undefined)	0.449

Assay: HepG2 cell viability effects, profiling panel, calcein-AM fluorescence, 48 h, basal (AID 1164)
Settings: higher = more signal

SMILES	z-score
COCCOC(=O)N1C(=O)[C@@]2(c3cc(C#CCNC(N)=O)ccc31)[C@H](C(=O)N1CCc3cc(OC)c(OC)cc3C1)[C@H]1C(=O)O[C@H](c3ccccc3)[C@H](c3ccccc3)N1[C@@H]2c1ccc(OCCO)cc1	-0.0192
CCOC(=O)C1=CC[C@@H](c2ccccc2)N(S(=O)(=O)c2ccc(C)cc2)[C@H]1C(=O)OCC	-0.111
O=C(CS)NCCCCCCNC(=O)[C@@H]1C[C@@H]2C(=O)N3CCC[C@H]3C(=O)N2[C@@H]1c1ccc(O)cc1	-0.507
CCOC(=O)C1=CCC(c2ccc([N+](=O)[O-])cc2)N(S(=O)(=O)c2ccc(C)cc2)C1 (centres undefined)	0.0862
COCCOC(=O)N1C(=O)[C@@]2(c3cc(C#CCNC(N)=O)ccc31)[C@H](c1ccc(O)cc1)N1[C@H](c3ccccc3)[C@H](c3ccccc3)OC(=O)[C@H]1[C@@H]2C(=O)Nc1nc2ccccc2s1	0.461
O=c1cccc(CCc2ccccc2)o1	0.926
O=C1N(CCS(=O)(=O)c2ccccc2)Cc2ccccc2[C@H]2OC(c3ccc(OCCCO)cc3)=N[C@@]12CCS(=O)(=O)c1ccccc1	1.19
CN(C)C(=O)[C@@]1(CCC(=O)OC(C)(C)C)N=C(c2ccc(OCCCO)cc2)O[C@H]1c1ccccc1	-0.517
O=C1C2C=CC(C(O)c3ccc(-c4ccccc4)s3)N(n3cnnc3)C2C(=O)N1Cc1ccccc1 (centres undefined)	-0.638
CC(C)C(O)C1C=CC2C(=O)N(c3ccccc3)C(=O)C2N1Nc1ccc(C#N)cc1 (centres undefined)	-0.114
COC(=O)c1ccc(C(O)C2C=CC3C(=O)N(C)C(=O)C3N2NC(=O)OC(C)(C)C)o1 (centres undefined)	0.0285
CCOC(=O)C1=C[C@@H](CC)N(S(=O)(=O)c2ccc(C)cc2)[C@H]1c1ccccc1	-0.342
COC(=O)[C@@]1(Cc2ccccc2)[C@H]2c3cc(C(=O)N(C)C)n(Cc4c(-c5ccccc5)noc4C)c3C[C@H]2CN1C(=O)c1ccccc1	-1.41
COCCOC(=O)N1C(=O)[C@@]2(c3cc(C#CCNC(N)=O)ccc31)[C@H](c1ccccc1OCCO)N1[C@H](c3ccccc3)[C@H](c3ccccc3)OC(=O)[C@H]1[C@@H]2C(N)=O	-0.617
CC(C)N1C(=O)[C@@]2(c3ccc([N+](=O)[O-])cc3)CC(=O)N(CC34CC5CC(CC(C5)C3)C4)[C@@H]2c2ccc(CO)cc21	1.36
CC(=O)NCCCC[C@@H]1NC(=O)[C@@H]2C[C@H](C(=O)NCCCCN(C)C)[C@H](c3ccc(O)cc3)N2C1=O	0.374
Cc1ccccc1C(O)C1C=CC2C(=O)N(C)C(=O)C2N1N1CCCCC1 (centres undefined)	-0.979
CCOC(=O)C[C@H]1[C@H](OC(=O)c2ccc(C(=O)c3ccccc3)cc2)[C@@H](NC(=O)C2CCCCC2)c2cc(OCCCO)ccc2N1C(=O)c1ccccc1	0.431
